HEK293 cAMP cs: parental HEK293 cAMP activation (counter-screen); 73,000 tested, 2.5% active; AID 938; Potency, µM (titrated, usually from 57.1 µM), most hits filed as activators; parental HEK293 CNG cAMP sensor, membrane potential fluorescence; further: nearly all actives have a fitted effect of over 55% in size
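Counterscreen for endogenous-receptor signalling: CNG-channel HEK 293 cells report cAMP rise by membrane depolarization. After 60 min dye equilibration with 100 uM RO 20-1724, compounds incubated 30 min before bottom-read fluorescence at 590 nm.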
Casp1 inh: caspase-1 (human) inhibition, allosteric or competitive; Potency, µM (series often up to 57.5 µM), actives largely listed as inhibitors; Caspase-1 enzyme, Ac-WEHD-AFC fluorogenic rate; P29466; AID 900; 75,000 tested, 0.03% active
ERK AVP block: vasopressin-driven ERK pathway inhibition; 72,000 tested, 0.99% active; HEK293-V1b, vasopressin-stimulated pERK AlphaScreen; Potency, µM (top dose mostly 57.5 µM), actives largely listed as inhibitors; AID 995; further: nearly all actives have a fitted effect of over 55% in size
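HEK293 cells stably expressing V1b receptor, preincubated 30 min at 37 °C with compound, then stimulated 5 min with 25 nM vasopressin. Phospho-ERK by AlphaScreen SureFire after 5 h RT; normalized to DMSO and vasopressin; AC50 by Hill fit.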
TSHR ag: activates the human thyroid stimulating hormone receptor; P16473; HEK293-CNG-TSHR cells (CNG channel as cAMP sensor), membrane potential dye, cAMP; Potency, µM (series often up to 57.1 µM), actives largely listed as activators; 73,000 tested, 0.48% active; active means well fitted activation curve with a large enough effect in the main read-out, with a control signal flat, not every such curve was filed as active; inconclusive means small, poorly fitted or top-dose-only effect, or a change in a side signal; inactive means no such curve, though single readings can be large or run the other way; reference of the percent scale not stated here;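 further: the control signal comes from parental cells without the receptor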
Target sequence (P16473 whole entry, looked up): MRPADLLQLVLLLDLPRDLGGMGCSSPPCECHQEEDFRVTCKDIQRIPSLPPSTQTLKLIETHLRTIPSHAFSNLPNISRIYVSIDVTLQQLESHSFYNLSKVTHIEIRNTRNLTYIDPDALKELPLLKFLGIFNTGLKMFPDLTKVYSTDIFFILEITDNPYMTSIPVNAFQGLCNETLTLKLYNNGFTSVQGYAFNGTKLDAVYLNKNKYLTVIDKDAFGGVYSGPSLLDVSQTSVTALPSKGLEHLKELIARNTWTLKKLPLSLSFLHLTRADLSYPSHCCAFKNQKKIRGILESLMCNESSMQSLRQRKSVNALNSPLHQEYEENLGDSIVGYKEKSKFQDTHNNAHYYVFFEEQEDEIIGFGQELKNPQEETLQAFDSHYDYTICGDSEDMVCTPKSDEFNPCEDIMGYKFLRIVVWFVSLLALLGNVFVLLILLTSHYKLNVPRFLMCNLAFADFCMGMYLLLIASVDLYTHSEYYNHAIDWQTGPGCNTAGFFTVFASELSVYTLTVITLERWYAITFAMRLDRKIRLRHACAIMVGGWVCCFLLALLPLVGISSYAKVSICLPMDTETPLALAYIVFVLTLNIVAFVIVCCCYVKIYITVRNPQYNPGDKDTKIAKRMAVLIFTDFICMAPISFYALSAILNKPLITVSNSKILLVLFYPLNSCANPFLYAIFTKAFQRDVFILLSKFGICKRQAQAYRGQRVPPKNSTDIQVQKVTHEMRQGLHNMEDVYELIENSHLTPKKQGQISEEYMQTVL
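HEK 293 cells stably expressing TSHR and a cAMP-gated CNG channel; parental CNG-only cells as counterscreen. Cells preloaded 60 min with membrane potential dye plus 100 uM RO 20-1724, then compound 30 min; fluorescence read at 590 nm.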
GBA mod: human lysosomal glucosylceramidase modulation | 48,000 tested, 1.1% active | Potency, µM | purified enzyme, resorufin glucoside fluorescence (screen aimed at inhibitors), 20 min | AID 360; in the data active means potency below about 15 µM; inconclusive means mostly about 16 µM to 33 µM;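 further: the screen sought inhibitors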
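Wild-type enzyme at 0.2 nM final in 50mM citric acid/KH2PO4, 10mM sodium taurocholate, 0.01% tween-20, pH 5.9, with resorufin beta-D-glucopyranoside at 30 uM final. Compounds titrated, 20 min at RT, red fluorescence read; AC50 from titration.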
Caspase-7 inhib: allosteric or competitive inhibitors of human caspase-7; P55210; recombinant caspase-7, Ac-DEVD-AFC fluorescence rate; Potency, µM (series often up to 57.5 µM), usual class: inhibitors; 75,000 tested, 0.02% active; active means well fitted inhibition curve with a large enough effect in the main read-out, with a control signal flat, not every such curve was filed as active; inconclusive means small, poorly fitted or top-dose-only effect, or a change in a side signal
Of the large screens only hits and unclear results are named; the others gave an inactive call. Hits are enriched below; roughly 4.5% of the tested compounds scored in any of these assays. Unless noted, the call rests on the fitted dose curve; in most records, active means well fitted curve in the direction sought with a large enough effect; inconclusive means small, poorly fitted or top-dose-only effect, or another doubt; inactive means no such curve, though single readings can be large; an effect the other way counts as inactive or inconclusive.

CCCn1c(-c2ccc(F)cc2)nc2c(N3CCN(C)CC3)nc(C)nc21	HEK293 cAMP cs 16µM, TSHR ag inconclusive (no result: GBA mod)
COc1ccccc1N1CCN(C(=O)COc2ccc(Cl)cc2)CC1	ERK AVP block 32µM
COc1ccc(S(=O)(=O)N(CC(=O)Nc2ccc3c(c2)OCO3)c2ccccc2OC)cc1	TSHR ag 6.3µM (no result: GBA mod)
CC(C)NC(=O)N1CCCC2(CCN(C(=O)c3cc(C(F)(F)F)cc(C(F)(F)F)c3)CC2)C1	none (no result: GBA mod)
CC(C)OC(=O)CSc1nnc(Cc2ccccc2)n1Cc1ccco1	HEK293 cAMP cs 5µM, TSHR ag inconclusive
CCCn1c(C)nc2c(NCC(C)(C)CN(C)C)nc(C)nc21	none (no result: GBA mod)
CC(=O)NCCNc1ncnc2ccc(-c3cccc(NS(C)(=O)=O)c3)cc12	HEK293 cAMP cs inconclusive, TSHR ag inconclusive (no result: GBA mod)
Cc1sc2ncnc(-n3cnc4ccccc43)c2c1C	none
COc1cc(-c2nnc(CSc3nc4ccccc4s3)o2)cc(OC)c1OC	HEK293 cAMP cs 32µM, Casp1 inh inconclusive, ERK AVP block inconclusive, TSHR ag inconclusive
COc1ccc(CNC(=O)c2ccc(NS(=O)(=O)c3c(C)noc3C)cc2)cc1	GBA mod inconclusive
O=C(c1cnn2c(C(F)(F)F)cc(-c3ccco3)nc12)N1CCCCCC1	HEK293 cAMP cs 32µM, TSHR ag inconclusive, Caspase-7 inhib inconclusive (no result: Casp1 inh, GBA mod)
CCOC(=O)CSC1=C(C#N)C(c2ccc(F)cc2)C(C(C)=O)=C(C)N1 (stereo not given)	GBA mod inconclusive
COc1ccccc1OCC(O)Cn1c(=N)n(Cc2ccccc2)c2ccccc21 (stereo not given)	HEK293 cAMP cs inconclusive, TSHR ag inconclusive, GBA mod inconclusive
O=C(O)CCSCc1ccc(I)cc1	none (no result: GBA mod)
Cc1noc(C)c1S(=O)(=O)Nc1ccc(C(=O)NCCc2ccccc2)cc1	GBA mod 1.6
CCOC(=O)C1[C@H]2C(=O)N(C(C)c3ccc(OC)cc3)C[C@]23C=C[C@H]1O3 (stereo not given in full)	HEK293 cAMP cs inconclusive, TSHR ag inconclusive
CCCC[C@@H]1C[C@H]1C(NS(=O)(=O)c1cccc2cccnc12)c1ccc(-c2ccccc2)cc1 (stereo not given in full)	none (no result: GBA mod)
CCNC(=O)C1CC(=O)N(Cc2ccc(F)cc2)C(=Nc2ccc(OC)cc2)S1 (stereo not given)	GBA mod inconclusive
NC(=O)CN1CCN(C(=O)NC2CCCCC2)CC1	HEK293 cAMP cs 25µM, TSHR ag inconclusive (no result: GBA mod)
Cc1sc2ncnc(N3CCCCC3C)c2c1C (stereo not given)	HEK293 cAMP cs 25.1µM, TSHR ag inconclusive
COc1cccc2cc(C(=O)C3=C(O)C(=O)N(CCCN4CCOCC4)C3c3ccncc3)oc12 (stereo not given)	HEK293 cAMP cs inconclusive, TSHR ag inconclusive
CCCC[C@@H]1C[C@H]1C(NC(=O)c1ccco1)c1ccccc1 (stereo not given in full)	HEK293 cAMP cs 16µM, TSHR ag inconclusive (no result: GBA mod)
Cc1ccc(C(=O)N2CCCC(c3nc4c(nnn4Cc4ccccc4)c(=O)[nH]3)C2)cc1 (stereo not given)	HEK293 cAMP cs 25µM, TSHR ag inconclusive (no result: GBA mod)
Cc1noc(/C=C/N(C)C)c1S(=O)(=O)N1CCCC(C(=O)NCc2ccc(Cl)cc2)C1 (stereo not given)	GBA mod 14
COc1ccc(Cl)cc1NC(=O)C1CSC(c2ccncc2)=N1 (stereo not given)	ERK AVP block 16µM (no result: GBA mod)
Nc1nc(Cl)nc2c1ncn2[C@@H]1O[C@@H](CO)[C@@H](O)[C@H]1O	HEK293 cAMP cs 7.9µM, ERK AVP block 13µM, TSHR ag inconclusive (no result: GBA mod)
C/C(CCN1CCCCc2nc(C)c(C)cc21)=N\OC[C@@H](C)[C@H](OCc1ccccc1)C(C)C	none (no result: GBA mod)
Clc1ccc(-n2ncc3c(NCC4CCCO4)ncnc32)cc1 (stereo not given)	HEK293 cAMP cs inconclusive, TSHR ag inconclusive (no result: ERK AVP block, GBA mod)
O=C(CCCc1ccc(-c2ccccc2F)cc1)Nc1ccc(O)cc1	HEK293 cAMP cs inconclusive, TSHR ag inconclusive (no result: GBA mod)
Cc1ccc(OCC(O)Cn2c(=N)n(CCN3CCOCC3)c3ccccc32)cc1 (stereo not given)	HEK293 cAMP cs 20µM, ERK AVP block inconclusive, TSHR ag inconclusive (no result: GBA mod)
COC(=O)NC(/C=C/c1ccccc1)[C@]1(C(C)=O)CCCC1=O (stereo not given in full)	none (no result: TSHR ag, GBA mod)
Cc1ccc(-c2nnc3c4ccccc4c(C)nn23)cc1S(=O)(=O)N1CCN(C)CC1	HEK293 cAMP cs inconclusive, TSHR ag inconclusive (no result: GBA mod)
c1ccc(-c2csc(-c3nc4ccccc4[nH]3)n2)cc1	ERK AVP block 1.3µM (no result: HEK293 cAMP cs, TSHR ag, GBA mod)
C=CCN=C1SC(C)C(=O)N1S(=O)(=O)c1ccccc1 (stereo not given)	TSHR ag 3.2µM
CCN1CCN(C(=O)C2CCN(C(=O)c3cc4sccc4n3CC)CC2)CC1	none (no result: GBA mod)

Assay outcomes as filed in PubChem BioAssay.
